Screening results: PubChem BioAssay, ICCB-Longwood Screening Facility, Harvard Medical School
Sa growth inh – S. aureus growth inhibition. S. aureus RN4220 growth, OD600, 20 h, 42 °C; stronger effect = lower value. actives 0.53% (n = 170,000). relative growth, % (concentration not given with the values). AID 720641;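 active = relative growth at most 50% at the other temperature and 20+ points below 30 °C, or under 10% at both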
S aureus helic – S. aureus DNA helicase inhibition; purified S. aureus helicase, fluorescence unwinding assay; inhibition, % (no concentration beside the values); actives 0.05% (n = 120,000); in the data active = inhibition above about 25%, passing the limit was not always enough;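 also: 0% = mean of negative control wells and 100% = mean of positive control wells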
The depositor's hits bear a star; . = no result shown. Shown is part of a subset that was picked to be rich in hits.

SMILES	Sa growth inh	S aureus helic
Nc1nc2ccccc2n1Cc1ccccc1F	102	-13
CCS(=O)(=O)c1ccc2oc(SCc3cn4ccccc4n3)nc2c1	99	-41
O=C1OC(c2ccccc2)=N/C1=C\c1cn(-c2ccccc2)nc1-c1cc2ccccc2o1	71	-173
Oc1c(CN2CCOCC2)ccc2ccccc12	107	3
Cc1ccc(CNC(=O)Cn2sc3nc(C)cc(C)c3c2=O)cc1	87	13
Cc1ccc(C)c([C@H]2[C@H](C(=O)c3ccccc3)N3c4ccccc4C=CC3C2(C#N)C#N)c1 (stereo not given in full)	56	-6
COCCNC(=O)c1c[nH]n2c(=O)c(Cc3ccc(Cl)cc3)c(C)nc12	79	14
CCC1CCCCN1C(=O)Cn1cc(S(=O)(=O)N(C)C)ccc1=O (stereo not given)	97	29*
CN(C(=O)Cn1c(SCc2ccccc2F)nc2ccncc21)c1ccccc1	107	-5
O=C(NC1CCCCC1)c1sc(=S)n2c1[nH]c(=O)c1ccccc12	-0.2*	8
O=C(Cc1ccc(F)cc1)N1CCC(c2nc3c(nnn3Cc3ccc(Cl)cc3)c(=O)[nH]2)CC1	6.4*	.
FC(F)(F)c1ccc2sc(=S)[nH]c2c1	-0.8*	10
Cc1nc(-c2ccccn2)nc(SCc2ccccc2)c1Cl	19*	.
CN(C)c1c[nH]c(=O)[nH]c1=O	96	5
COC(=O)c1sccc1N(S(=O)(=O)c1ccccc1)S(=O)(=O)c1ccccc1	110	-4
Cc1ccc(S(=O)(=O)NC(=O)Oc2cccc3cccnc23)cc1	0.2*	8
c1cc2c(cc1C1CCCCC1)c1c3n2CCN=C3CCC1	-2.0*	1
COc1ccc(-c2cc(C(F)(F)F)nc(NCc3ccccc3)n2)cc1	98	.
CN1CCN(C2CC(=O)N(C3CCCCC3)C2=O)CC1 (stereo not given)	92	13
CCc1ccc(NC(=O)N(Cc2ccco2)C2CCN(C(C)=O)CC2)cc1	106	24
Cc1ccc2c(Cl)cc(Cl)c(OCC(=O)NCc3ccco3)c2n1	-1.6*	-2
C=CCN1CCN(C(=O)c2cc(OC)c(OC)cc2OC)CC1	107	2
O=C(COC(=O)C1(c2ccccc2F)CCCC1)NCc1ccccc1	84	3
Cc1ccc(C(O)c2ccccc2)s1 (stereo not given)	79	10
CCN(CC)CCCNc1nc2cc(OC)c(OC)cc2c2nc(-c3ccccc3)nn12	104	74*
SMILES	Sa growth inh	S aureus helic
N#CCCN/N=C/c1ccc(-c2ccc(SC(F)F)cc2)o1	48*	-11
O=C(N=Nc1c2ccccc2c2nc3no[nH]c3nc12)c1ccccc1O	0.6*	-28
Cc1[nH]c2ccc(C(=O)NC3CC3)cc2c1C	115	2
Oc1ccccc1/C=N/[n+]1ccccc1	86	-1
Cc1noc(C)c1COc1cccc(C(F)(F)F)c1	131	22
CC(C)Cn1cnc2c(c(-c3ccccc3)c(-c3ccccc3)n2Cc2ccco2)c1=N	48*	0
Cc1oc(C(C)(C)C)cc1C(=O)NCc1csc(-c2cccs2)n1	100	.
CCOC(=O)COc1ccc(C=C2C(=O)NC(=O)NC2=O)cc1Br	96	8
COc1ccc(S(=O)(=O)N2CCCCCC2)cc1C(=O)O	.	-2
CC1=C(C(=O)OC2CCCC2)C(c2cccc(F)c2F)CC(=O)N1 (stereo not given)	113	15
CCCN=c1cc(-c2ccccc2)oc2ccc(C)cc12	109	65*
O=C(O)C1CC(=O)N(CCC23CC4CC(CC(C4)C2)C3)C(=Nc2ccc(Cl)cc2)S1 (stereo not given)	-0.5*	18
Nc1cc(-c2ccc(Cl)cc2)nn1S(=O)(=O)c1ccc(F)c(F)c1	116	.
CN(C)Cc1ccc2ccc3cccc4ccc1c2c34	69	50*
Cc1ccc(OCC(=O)NCCO)c(C)c1	83	-2
O=C([C@@H]1CCCN1C(=O)c1cccs1)N(CC1CCCO1)C1CCS(=O)(=O)C1 (stereo not given in full)	91	4
COc1cccc(C(CC(=O)c2ccc(Cl)cc2)C(C#N)C#N)c1 (stereo not given)	51	2
COc1ccc(CC(=O)Nc2ncn[nH]2)cc1	96	8
CCOC(=O)NNc1nc2ccccc2n1Cc1ccccc1	116	4
COC(=O)CNC(c1ccccc1)c1cc(Br)ccc1NC(=O)c1ccc(Cl)cc1 (stereo not given)	101	.
COc1ccc(-c2nc3c(=O)n(C)c(=O)nc-3n(C)n2)cc1OC	53	-1
N#C/C(=N\Nc1ccc(F)cc1)C(N)=S	0.0*	-23
Oc1c(C(c2ccc(F)cc2)N2CCCCC2)ccc2cccnc12 (stereo not given)	103	-10
NS(=O)(=O)c1ccc(CNC(=O)c2ccccc2C(F)(F)F)cc1	92	3
CCN(c1ccc2oc3ccccc3c2c1)S(=O)(=O)c1ccc(C#N)cc1	45*	-8
SMILES	Sa growth inh	S aureus helic
CCN1CCOC(=O)C1CC(=O)Nc1ccccc1C(F)(F)F (stereo not given)	30*	.
Cc1ccccc1OCc1nc(SCC(=O)NC2CCCC2)n[nH]1	100	3
O=C1C(Sc2ncn[nH]2)=C/C(=N/S(=O)(=O)c2ccc(Cl)cc2)c2ccccc21	1.2*	24
CCN(CC)S(=O)(=O)c1cccc(C(=O)OCC(=O)c2ccc3c(c2)OCO3)c1	92	2
Oc1ccccc1C1CC(c2cccc(Br)c2)=NC(c2ccc(Br)cc2)N1 (stereo not given)	76	4
CCN(C(=O)CSc1nnc(C)s1)c1ccccc1	86	7
Cc1ccc(C(C)C)c(OCCCCn2ccnc2)c1	-0.7*	4
NC(=O)CN1CCN(c2ccccn2)CC1	110	11
Cc1nc2c(C(=O)NCc3ccccc3Cl)c[nH]n2c(=O)c1Cc1cccc(Cl)c1	0.6*	.
Cc1oc2c(c1C(=O)NCc1ccccn1)C(=O)c1ccccc1C2=O	0.6*	4
COC(=O)CCS(=O)(=O)c1nc(-c2cccs2)cc(C(F)(F)F)n1	1.4*	7
O=C(Nc1nnc(S(=O)(=O)N2CCc3ccccc32)s1)c1cccc(Cl)c1	69	.
O=C(CSc1ncnc2sc3c(c12)CCCC3)N/N=C/c1cccs1	87	16
Cc1cc2c3cccn3ccn2c1	81	-23
Oc1c(CN2CCc3ccccc3C2)cc(Cl)c2cccnc12	.	-12
CCn1c(SCc2cc(=O)oc3cc(O)ccc23)nc2ccccc21	93	-1
CCc1c(C)[nH]c(C(=O)OC(C)(C)C)c1C	109	4
